Several values for one entry are separate records, joined by “and”; a condition that tells them apart may be missing. Equal values may be shown once. Among all 5,500 compounds or so, about 2,000 (36%) were called active. Another 18% or so got no clear call; they are omitted. Rule as the data show it: active = normalized growth mostly below about 0.91 (no sharp cut-off); inconclusive = no clear call, values can overlap the other calls; inactive = mostly above about 0.92. The list shows a part of the results.
Assay: chemical genetic growth profiling, strain panel (AID 1159580);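 also: tested at 20 µM; growth read once vehicle control cultures reached saturation at 30 °C; 1 = growth at the plate median or of vehicle wells; lower values mean less growth of the strain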
Details: growth OD

Measured: normalized growth

C1CCc2nnnn2CC1
inactive: S. cerevisiae deletion strains, locus YJR075W, strain HOC1, hits give low values 1.03 and 1.01 | S. cerevisiae deletion strains, locus YKL009W, strain mrt4, hits give low values 1.03 | S. cerevisiae deletion strains, locus YKL068W, hits give low values 1.02 | S. cerevisiae deletion strains, locus YKL085W, strain MDH1 (second series), hits give low values 1 | S. cerevisiae deletion strains, locus YKL085W, strain MDH1, hits give low values 1 | S. cerevisiae deletion strains, locus YKL160W, strain elf1, hits give low values 1.01 | S. cerevisiae deletion strains, locus YKL190W, strain CNB1, hits give low values 1 | S. cerevisiae deletion strains, locus YKR001C, strain vps1, hits give low values 1.02 | S. cerevisiae deletion strains, locus YKR026C, strain gcn3, hits give low values 1.01 | S. cerevisiae deletion strains, locus YKR091W, strain srl3, hits give low values 1 | S. cerevisiae deletion strains, locus YLL001W, strain dnm1, hits give low values 1 | S. cerevisiae deletion strains, locus YLL026W, hits give low values 1 | S. cerevisiae deletion strains, locus YLL041C, strain sdh2, hits give low values 1 | S. cerevisiae deletion strains, locus YLR027C, strain aat2, hits give low values 1 | S. cerevisiae deletion strains, locus YLR039C, strain RIC1, hits give low values 1.03 | S. cerevisiae deletion strains, locus YLR058C, strain SHM2, hits give low values 1.02 | S. cerevisiae deletion strains, locus YLR102C, strain apc9, hits give low values 1 | S. cerevisiae deletion strains, locus YLR113W, strain HOG1, hits give low values 0.985 | S. cerevisiae deletion strains, locus YLR221C, strain rsa3, hits give low values 1.01 | S. cerevisiae deletion strains, locus YLR258W, strain gsy2, hits give low values 1.01 | S. cerevisiae deletion strains, locus YLR262C, strain YPT6 (second series), hits give low values 1.02 | S. cerevisiae deletion strains, locus YLR262C, strain YPT6, hits give low values 1.04 | S. cerevisiae deletion strains, locus YLR268W, strain sec22, hits give low values 1.05 | S. cerevisiae deletion strains, locus YLR320W, strain mms22, hits give low values 1.01 | S. cerevisiae deletion strains, locus YLR330W, strain CHS5, hits give low values 1 | S. cerevisiae deletion strains, locus YLR342W, strain FKS1 (second series), hits give low values 1.01 | S. cerevisiae deletion strains, locus YLR342W, strain FKS1, hits give low values 1.01 | S. cerevisiae deletion strains, locus YLR357W, strain rsc2, hits give low values 0.983 | S. cerevisiae deletion strains, locus YLR370C, strain arc18, hits give low values 1.01 | S. cerevisiae deletion strains, locus YLR371W, strain rom2, hits give low values 1.02 | S. cerevisiae deletion strains, locus YLR384C, strain iki3, hits give low values 0.999 | S. cerevisiae deletion strains, locus YLR418C, strain cdc73, hits give low values 1.02 | S. cerevisiae deletion strains, locus YML016C, strain PPZ1, hits give low values 1.01 | S. cerevisiae deletion strains, locus YML032C, strain rad52, hits give low values 1.03 | S. cerevisiae deletion strains, locus YML120C, strain ndi1, hits give low values 0.998 | S. cerevisiae deletion strains, locus YML124C, strain tub3, hits give low values 1.01 | S. cerevisiae deletion strains, locus YMR058W, strain fet3, hits give low values 1.01 | S. cerevisiae deletion strains, locus YMR078C, strain ctf18, hits give low values 1.02 | S. cerevisiae deletion strains, locus YMR125W, strain sto1, hits give low values 1.01 | S. cerevisiae deletion strains, locus YMR129W, hits give low values 1.01 | S. cerevisiae deletion strains, locus YMR205C, strain PFK2, hits give low values 1.03 | S. cerevisiae deletion strains, locus YMR223W, strain ubp8, hits give low values 0.987 | S. cerevisiae deletion strains, locus YMR231W, strain pep5, hits give low values 1 | S. cerevisiae deletion strains, locus YMR263W, strain SAP30, hits give low values 1.03 | S. cerevisiae deletion strains, locus YMR307W, strain GAS1, hits give low values 1.01 | S. cerevisiae deletion strains, locus YNL067W, strain RPL9B, hits give low values 1.03 | S. cerevisiae deletion strains, locus YNL071W, strain lat1, hits give low values 0.999 | S. cerevisiae deletion strains, locus YNL128W, strain TEP1, hits give low values 1.02 | S. cerevisiae deletion strains, locus YNL153C, strain GIM3, hits give low values 1.02 and 1.14 | S. cerevisiae deletion strains, locus YNL175C, strain NOP13, hits give low values 1.01 | S. cerevisiae deletion strains, locus YNL183C, strain NPR1, hits give low values 0.918 | S. cerevisiae deletion strains, locus YNL197C, strain WHI3, hits give low values 1.01 | S. cerevisiae deletion strains, locus YNL209W, strain ssb2, hits give low values 1.01 | S. cerevisiae deletion strains, locus YNL224C, strain SQS1, hits give low values 1.02 | S. cerevisiae deletion strains, locus YNL233W, strain BNI4, hits give low values 0.982 | S. cerevisiae deletion strains, locus YNL248C, strain rpa49, hits give low values 0.994 | S. cerevisiae deletion strains, locus YNL250W, strain rad50, hits give low values 1 | S. cerevisiae deletion strains, locus YNL271C, strain bni1, hits give low values 1.02 | S. cerevisiae deletion strains, locus YNL298W, strain CLA4, hits give low values 1.01 | S. cerevisiae deletion strains, locus YNL307C, strain MCK1, hits give low values 1.01 | S. cerevisiae deletion strains, locus YNL322C, strain KRE1 (second series), hits give low values 1.01 | S. cerevisiae deletion strains, locus YNL322C, strain KRE1, hits give low values 1.01 and 1 | S. cerevisiae deletion strains, locus YNR049C, strain mso1, hits give low values 1.01 | S. cerevisiae deletion strains, locus YNR052C, strain pop2, hits give low values 1 | S. cerevisiae deletion strains, locus YOL006C, strain TOP1, hits give low values 1.08 | S. cerevisiae deletion strains, locus YOL012C, strain htz1 0.99 | S. cerevisiae deletion strains, locus YOL147C, strain pex11, hits give low values 1.01 | S. cerevisiae deletion strains, locus YOR001W, strain rrp6, hits give low values 1 | S. cerevisiae deletion strains, locus YOR061W, strain CKA2, hits give low values 1.01 | S. cerevisiae deletion strains, locus YOR069W, strain VPS5, hits give low values 1.02 | S. cerevisiae deletion strains, locus YOR070C, strain gyp1, hits give low values 0.999 | S. cerevisiae deletion strains, locus YOR080W, strain dia2, hits give low values 1 | S. cerevisiae deletion strains, locus YOR083W, strain WHI5 (second series), hits give low values 1.02 | S. cerevisiae deletion strains, locus YOR083W, strain WHI5, hits give low values 1.02 | S. cerevisiae deletion strains, locus YOR106W, strain vam3, hits give low values 1.01 | S. cerevisiae deletion strains, locus YOR136W, strain idh2, hits give low values 0.992 | S. cerevisiae deletion strains, locus YOR144C, strain elg1, hits give low values 1.01 | S. cerevisiae deletion strains, locus YOR184W, strain ser1, hits give low values 1.03 | S. cerevisiae deletion strains, locus YOR231W, strain MKK1, hits give low values 0.982 | S. cerevisiae deletion strains, locus YOR265W, strain rbl2, hits give low values 1.02 | S. cerevisiae deletion strains, locus YOR270C, strain vph1, hits give low values 1.04 | S. cerevisiae deletion strains, locus YOR290C, strain snf2, hits give low values 1.01 | S. cerevisiae deletion strains, locus YOR316C, strain cot1, hits give low values 1.01 | S. cerevisiae deletion strains, locus YPL051W, strain arl3, hits give low values 1.01 | S. cerevisiae deletion strains, locus YPL055C, strain LGE1, hits give low values 0.977 | S. cerevisiae deletion strains, locus YPL078C, strain atp4, hits give low values 1.01 | S. cerevisiae deletion strains, locus YPL106C, strain sse1, hits give low values 1 | S. cerevisiae deletion strains, locus YPL240C, strain hsp82, hits give low values 1.02 | S. cerevisiae deletion strains, locus YPL241C, strain CIN2, hits give low values 1 | S. cerevisiae deletion strains, locus YPL256C, strain CLN2, hits give low values 0.976 | S. cerevisiae deletion strains, locus YPR119W, strain clb2, hits give low values 1 | S. cerevisiae deletion strains, locus YPR141C, strain kar3, hits give low values 1 | S. cerevisiae deletion strains, locus YPR163C, strain tif3, hits give low values 1.02 | S. cerevisiae deletion strains, locus YPR167C, strain met16, hits give low values 1.01 | S. cerevisiae deletion strains, strain wtn01, hits give low values 1.02 | S. cerevisiae strains, strain wild type, hits give low values 1.01

Source: PubChem BioAssay AID1159580 (chemical genetic matrix, 2015)
